PubChem BioAssay AID1159580 (chemical genetic matrix, 2015)
The campaign covered roughly 5,500 compounds. About 2,000 (36%) were called active. Roughly 18% stayed inconclusive and do not appear here. No stated cut-off is given here; in the data, active means normalized growth mostly below about 0.91 (no sharp cut-off); inconclusive means no clear call, values can overlap the other calls; inactive means mostly above about 0.92. Some of the results follow.

Experiment: chemical genetic growth profiling, strain panel (AID 1159580);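 further: tested at 20 µM; growth read once vehicle control cultures reached saturation at 30 °C; 1 = growth at the plate median or of vehicle wells; lower values mean less growth of the strain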
Details: growth OD

Measured: normalized growth

O=C1OC(c2ccc(O)cc2)(c2ccc(O)cc2)c2ccccc21
active: S. cerevisiae deletion strains, locus YLR418C, strain cdc73, active compounds read low 0.835
inactive: S. cerevisiae deletion strains, locus YJR043C, strain POL32, active compounds read low 0.991 | S. cerevisiae deletion strains, locus YJR066W, strain TOR1, active compounds read low 0.937 | S. cerevisiae deletion strains, locus YKL009W, strain mrt4, active compounds read low 0.979 | S. cerevisiae deletion strains, locus YKL068W, active compounds read low 0.991 | S. cerevisiae deletion strains, locus YKL085W, strain MDH1 (second series), active compounds read low 0.975 | S. cerevisiae deletion strains, locus YKL085W, strain MDH1, active compounds read low 0.975 | S. cerevisiae deletion strains, locus YKL160W, strain elf1, active compounds read low 0.97 | S. cerevisiae deletion strains, locus YKL190W, strain CNB1, active compounds read low 0.994 | S. cerevisiae deletion strains, locus YKR001C, strain vps1, active compounds read low 0.993 | S. cerevisiae deletion strains, locus YKR091W, strain srl3, active compounds read low 0.989 | S. cerevisiae deletion strains, locus YLL001W, strain dnm1, active compounds read low 0.964 | S. cerevisiae deletion strains, locus YLL026W, active compounds read low 0.973 | S. cerevisiae deletion strains, locus YLL041C, strain sdh2, active compounds read low 0.979 | S. cerevisiae deletion strains, locus YLR027C, strain aat2, active compounds read low 0.983 | S. cerevisiae deletion strains, locus YLR039C, strain RIC1, active compounds read low 0.96 | S. cerevisiae deletion strains, locus YLR058C, strain SHM2, active compounds read low 0.995 | S. cerevisiae deletion strains, locus YLR102C, strain apc9, active compounds read low 0.978 | S. cerevisiae deletion strains, locus YLR113W, strain HOG1, active compounds read low 0.974 | S. cerevisiae deletion strains, locus YLR221C, strain rsa3, active compounds read low 1.01 | S. cerevisiae deletion strains, locus YLR258W, strain gsy2, active compounds read low 0.973 | S. cerevisiae deletion strains, locus YLR262C, strain YPT6 (second series), active compounds read low 0.995 | S. cerevisiae deletion strains, locus YLR262C, strain YPT6, active compounds read low 0.946 | S. cerevisiae deletion strains, locus YLR268W, strain sec22, active compounds read low 0.916 | S. cerevisiae deletion strains, locus YLR320W, strain mms22, active compounds read low 1 | S. cerevisiae deletion strains, locus YLR330W, strain CHS5, active compounds read low 0.982 | S. cerevisiae deletion strains, locus YLR342W, strain FKS1 (second series), active compounds read low 0.998 | S. cerevisiae deletion strains, locus YLR342W, strain FKS1, active compounds read low 0.994 | S. cerevisiae deletion strains, locus YLR357W, strain rsc2, active compounds read low 0.949 | S. cerevisiae deletion strains, locus YLR370C, strain arc18, active compounds read low 0.989 | S. cerevisiae deletion strains, locus YLR371W, strain rom2, active compounds read low 0.948 | S. cerevisiae deletion strains, locus YLR384C, strain iki3, active compounds read low 0.981 | S. cerevisiae deletion strains, locus YML016C, strain PPZ1, active compounds read low 1 | S. cerevisiae deletion strains, locus YML032C, strain rad52, active compounds read low 0.956 | S. cerevisiae deletion strains, locus YML120C, strain ndi1, active compounds read low 0.977 | S. cerevisiae deletion strains, locus YML124C, strain tub3, active compounds read low 0.978 | S. cerevisiae deletion strains, locus YMR058W, strain fet3, active compounds read low 0.966 | S. cerevisiae deletion strains, locus YMR078C, strain ctf18, active compounds read low 0.968 | S. cerevisiae deletion strains, locus YMR125W, strain sto1, active compounds read low 0.962 | S. cerevisiae deletion strains, locus YMR129W, active compounds read low 0.987 | S. cerevisiae deletion strains, locus YMR205C, strain PFK2, active compounds read low 0.971 | S. cerevisiae deletion strains, locus YMR223W, strain ubp8, active compounds read low 0.997 | S. cerevisiae deletion strains, locus YMR231W, strain pep5, active compounds read low 0.992 | S. cerevisiae deletion strains, locus YMR307W, strain GAS1, active compounds read low 0.909 | S. cerevisiae deletion strains, locus YNL067W, strain RPL9B, active compounds read low 0.987 | S. cerevisiae deletion strains, locus YNL071W, strain lat1, active compounds read low 0.95 | S. cerevisiae deletion strains, locus YNL153C, strain GIM3, active compounds read low 1 | S. cerevisiae deletion strains, locus YNL183C, strain NPR1, active compounds read low 0.956 | S. cerevisiae deletion strains, locus YNL209W, strain ssb2, active compounds read low 0.99 | S. cerevisiae deletion strains, locus YNL233W, strain BNI4, active compounds read low 0.981 | S. cerevisiae deletion strains, locus YNL250W, strain rad50, active compounds read low 0.99 | S. cerevisiae deletion strains, locus YNL271C, strain bni1, active compounds read low 0.988 | S. cerevisiae deletion strains, locus YNL298W, strain CLA4, active compounds read low 0.99 | S. cerevisiae deletion strains, locus YNL307C, strain MCK1, active compounds read low 0.937 | S. cerevisiae deletion strains, locus YNL322C, strain KRE1 (second series), active compounds read low 0.991 | S. cerevisiae deletion strains, locus YNL322C, strain KRE1, active compounds read low 0.994 | S. cerevisiae deletion strains, locus YNR049C, strain mso1, active compounds read low 0.99 | S. cerevisiae deletion strains, locus YNR052C, strain pop2, active compounds read low 0.969 | S. cerevisiae deletion strains, locus YOL006C, strain TOP1, active compounds read low 0.952 | S. cerevisiae deletion strains, locus YOL012C, strain htz1 0.612 | S. cerevisiae deletion strains, locus YOL147C, strain pex11, active compounds read low 0.981 | S. cerevisiae deletion strains, locus YOR001W, strain rrp6, active compounds read low 0.973 | S. cerevisiae deletion strains, locus YOR061W, strain CKA2, active compounds read low 1 | S. cerevisiae deletion strains, locus YOR069W, strain VPS5, active compounds read low 0.988 | S. cerevisiae deletion strains, locus YOR070C, strain gyp1, active compounds read low 0.991 | S. cerevisiae deletion strains, locus YOR080W, strain dia2, active compounds read low 0.981 | S. cerevisiae deletion strains, locus YOR083W, strain WHI5, active compounds read low 0.983 | S. cerevisiae deletion strains, locus YOR106W, strain vam3, active compounds read low 0.944 | S. cerevisiae deletion strains, locus YOR136W, strain idh2, active compounds read low 0.983 | S. cerevisiae deletion strains, locus YOR144C, strain elg1, active compounds read low 0.987 | S. cerevisiae deletion strains, locus YOR184W, strain ser1, active compounds read low 0.939 | S. cerevisiae deletion strains, locus YOR231W, strain MKK1, active compounds read low 0.974 | S. cerevisiae deletion strains, locus YOR265W, strain rbl2, active compounds read low 0.995 | S. cerevisiae deletion strains, locus YOR270C, strain vph1, active compounds read low 0.89 | S. cerevisiae deletion strains, locus YOR290C, strain snf2, active compounds read low 0.965 | S. cerevisiae deletion strains, locus YOR316C, strain cot1, active compounds read low 0.968 | S. cerevisiae deletion strains, locus YPL051W, strain arl3, active compounds read low 1 | S. cerevisiae deletion strains, locus YPL078C, strain atp4, active compounds read low 0.952 | S. cerevisiae deletion strains, locus YPL106C, strain sse1, active compounds read low 1.01 | S. cerevisiae deletion strains, locus YPL240C, strain hsp82, active compounds read low 0.982 | S. cerevisiae deletion strains, locus YPL241C, strain CIN2, active compounds read low 0.989 | S. cerevisiae deletion strains, locus YPL256C, strain CLN2, active compounds read low 0.965 | S. cerevisiae deletion strains, locus YPR119W, strain clb2, active compounds read low 0.98 | S. cerevisiae deletion strains, locus YPR141C, strain kar3, active compounds read low 0.998 | S. cerevisiae deletion strains, locus YPR163C, strain tif3, active compounds read low 0.965 | S. cerevisiae deletion strains, locus YPR167C, strain met16, active compounds read low 0.972 | S. cerevisiae deletion strains, strain wtn01, active compounds read low 0.954 | S. cerevisiae strains, strain wild type, active compounds read low 0.998
